# Bioassay records as filed in PubChem.
# aSyn UTR act = Activators working through SNCA 5'UTR binding (MLPCN). alpha-synuclein 5'UTR reporter, activators screen. 300,000 tested, 7.1% active. activity score, % (tested at 7.5 µM), hits read low; in the data active = activity score below about -60%
# A number is an active result; . = inactive. The list is a sample of the results.
SMILES,aSyn UTR act
Cc1cccc2c1ncc1c(=O)n(-c3ccccc3)[nH]c12,-145.9
Cc1cc(C)c2c(n1)sc1c(=O)n(CC(=O)c3ccccc3)cnc12,-131.7
COc1ccc(C(=O)Nc2ccc3c(c2)nc2n3CCSC2)cc1,-67
CCN(CC)CCN1C(=O)C(=O)/C(=C(/O)c2ccc(OC(C)C)cc2)C1c1cccs1 (configuration not stated),-122
c1ccc(SCc2nc3ccccc3s2)nc1,-113
O=C(NCCCc1ccccc1)c1ccccc1,-167
Cc1ccc(CNC(=O)/C=C/c2cccs2)cc1,-184
Cn1cccc1C(=O)OCC(=O)Nc1ccc2c(c1)OCO2,-101
O=C(Nc1ccccc1Br)c1ccc2nccnc2c1,-113.5
CCNC(=S)N/N=C/c1sccc1C,-71
CC(C)(C)c1nnc(N/N=C/c2ccccc2O)n(N)c1=O,.
O=C(Nc1ccccc1)Nc1ccccn1,-126
c1ccc2c(c1)CCN(c1nc3ccccc3n3cnnc13)C2,-122.0
Cc1ccc(NC(=O)Nc2ccc(Cl)cn2)cc1,-147
O=C(Cn1cccc1C(=O)c1ccccc1)NCc1ccccc1Cl,-74
Oc1c(N=NC(=S)Nc2ccccc2F)c2ccccc2n1Cc1ccccc1,.
C=CCOC(=O)/C(=C/c1cccc2ccccc12)NC(=O)c1ccccc1,-258
COc1cccc(Cn2c(-c3nonc3N)nc3ccccc32)c1,.
COc1ccc2nc(NC(=O)CSC3=NCCS3)sc2c1,-88.1
COc1ccc2cc3cc(C(=O)NCCN4CCc5ccccc5C4)sc3nc2c1,-209.1
COC(=O)c1ccccc1NC(=O)c1noc2c1CCCC2,-78.7
CC(C)c1ccc(Nc2ncccc2C(=O)O)cc1,-100.7
O=C(COC(=O)c1ccccc1Br)NCCC1=CCCCC1,-64
Cc1ccc(-c2nc(-c3ccccc3)no2)c(Cl)c1,.
O=c1c2ccccc2nc2c3ccccc3c(NCCN3CCOCC3)nn12,-344.7
SMILES,aSyn UTR act
Cc1c(C(=S)Nc2ccccc2)cnn1-c1ccccc1,-108
CSc1cccc(NCc2ccc([N+](=O)[O-])cc2)c1,-63
Cc1ccc(-c2csc(NC(=O)CSC3=NCCS3)n2)cc1,-98.9
C=CCn1c(C)cc(C2=NNC(=NCc3ccccc3)SC2)c1C,-182
CN(C)CCN(C(=O)/C=C/c1cccs1)c1nc2c(F)cc(F)cc2s1,.
CC(Cc1cccs1)NC(=O)Nc1ccc([N+](=O)[O-])cc1 (configuration not stated),-75
O=C(c1ccc(Cl)s1)N1CCc2ccccc21,-195
N/C(=N\OCc1ccc([N+](=O)[O-])cc1)c1ccncc1,-83.4
Cc1c(C)n(CCO)c2ncnc(Nc3ccc(F)cc3)c12,-64
O=C(Nc1cccc(O)c1)c1cccc(S(=O)(=O)N2CCCCCC2)c1,-85
Cc1cnc(NC(=O)c2ccc(-c3nc4ccccc4s3)o2)s1,-83.7
O=C(Nc1ccccc1)O/N=C/c1ccc(F)cc1,-189
CSc1ccccc1OCc1cc(C(=O)NC(C)c2cnn(C)c2)no1 (configuration not stated),-62
O=C(Nc1nc2ccccc2s1)c1cc(-c2ccccc2)nn1-c1ccccc1,-136.6
O=C(NC(=S)Nc1ccccc1)c1ccc(Br)o1,-287
CC(C)C(=O)Nc1ccc2nn(-c3ccc(F)cc3)nc2c1,-71
CCOc1ccc2nc(SCC3CC3(Cl)Cl)[nH]c2c1 (configuration not stated),-153
CN[C@H]1CCc2cc(OC)c(OC)c(OC)c2-c2ccc(N(C)CC(OC)OC)c(=O)cc21,.
CCOc1cccc(-c2csc(C3COc4ccccc4O3)n2)c1 (configuration not stated),-106
O=C(CSCc1cccc(F)c1)N1CCN(c2ccccc2)CC1,-199
COc1ccccc1C(=O)NC(=S)Nc1ccc(N2CCCC2)cc1,-83
O=C(CC(Nc1ccccc1)c1ccc(F)cc1)c1ccccc1 (configuration not stated),-75
O=C(c1ccc(COc2ccccc2[N+](=O)[O-])o1)N1CCCCCC1,-80
COc1ccc(NC(=O)c2ccc3nc[nH]c3c2)cc1,-81
CCOC(=O)N1CCN(S(=O)(=O)c2ccc(C(=O)NNc3nc4c(C)cc(C)cc4s3)cc2)CC1,.
SMILES,aSyn UTR act
CCCOc1cccc(-c2cc(-c3n[nH]c(=S)n3CC)c3ccccc3n2)c1,-72
CC(Sc1ccccn1)C(=O)Nc1ccccc1 (configuration not stated),-208
O=C(O)c1cccc(-n2cc(-c3cccc(C(F)(F)F)c3)cn2)c1,-128
CCOC(=O)c1c(N/N=C/c2ccncc2)n[nH]c1C,-81.2
CCOc1c(Cl)cc(C(=O)Nc2cccc(C(=O)O)c2)cc1Cl,-80
O=C(NC(=S)Nc1ccccn1)c1ccccc1,-133
COc1ccc(CC(=O)O/N=C(\N)c2ccccn2)cc1,-76
O=C(Nc1ccccn1)c1cc2ccccc2cc1O,-104
COc1ccccc1NC(=O)c1ccc(-c2ccccc2[N+](=O)[O-])o1,-125
O=C(O)c1ccccc1-c1csc(-c2ccccc2)n1,-118.2
C=CCOc1ccc(/C=N/Nc2ccccn2)cc1OC,-246
COc1ccc(/C=N/Nc2ccc([N+](=O)[O-])cc2)cc1O,-298
COc1ccccc1Nc1nc(N)nc(-c2cc3ccccc3o2)n1,-62.1
Cc1c(NC(=O)/C(C#N)=C/c2ccc(-c3ccccc3Cl)o2)c(=O)n(-c2ccccc2)n1C,.
Cc1ccc(-c2nc3ccccn3c2C=O)cc1,-108
CCS(=O)(=O)c1ncc(Cl)c(C(=O)Nc2ccc(S(=O)(=O)N3CCC(C)CC3)cc2)n1,.
O=C(CN1CCCC1)Nc1ccc(NC(=O)Nc2ccccc2Cl)cc1,-126
O=c1[nH]c(/C=C/c2cccc3ccccc23)nc2ccccc12,-104.2
C#CCn1c(=NC(=O)c2cccs2)sc2cccc(OC)c21,-97
c1ccc(-c2cnc(-c3ccccc3)nc2)cc1,-66
CC(C)(C)c1ccc(OCCCC(=O)N2CCOCC2)cc1,-104
CCc1cc2c(=O)n(C(C)C(=O)OC3CCCCC3)cnc2s1 (configuration not stated),-137.0
CC(=O)N1CCN(c2ccc(NC(=O)c3ccc(Cl)c([N+](=O)[O-])c3)cc2)CC1,-70
O=C(NNc1nc2cc3c(cc2s1)OCCO3)c1ccccc1,-141
O=S(=O)(c1ccc(Cl)cc1)N1CCN(Cc2ccc(O)c3ncccc23)CC1,.
SMILES,aSyn UTR act
CC(C)NC(=O)N1CCCN(c2nc3ccc(Cl)cc3s2)CC1,-62
Nc1nnn(CC(=O)N/N=C/C=C/c2ccccc2)n1,-86.8
COC(=O)/C(C#N)=C/c1c[nH]c2ccccc12,-96
NC(=O)Cn1c(=O)n(Cc2ccco2)c(=O)c2c3c(sc21)CCCCC3,-79.8
CN(C)N1C(=O)/C(=C/c2ccco2)SC1=Nc1ccccc1,-64
Cc1cc(C(=O)CSc2nncn2C)c(C)n1-c1ccccc1,-66.7
COCc1cc(C)nc(SCC(=O)Nc2ccc(C)c(C)c2)c1C#N,-136
O=C(O)c1ccc(N/N=C/c2ccc(-c3ccc(Cl)cc3Cl)o2)cc1,-62
c1ccc(-n2ncc3c(N4CCCCC4)ncnc32)cc1,.
Cc1cccn2cc(-c3ccc4c(c3)NC(=O)CO4)nc12,-96.6
O=C(Nc1ccc(Cl)cc1)c1ccc(OC2CSC2)cc1,-90
Cc1ccc(-n2nc(C)c(NC(=O)CCl)c2C)cc1,-146.4
Cc1ccccc1OCCN1C(=O)c2ccccc2C1=O,-93
CCOC(=O)Nc1nc(-c2ccccc2)c(C(=O)c2ccccc2)s1,.
CCOc1ccc(/C=C2\CCC(C3CCCC3)C2=O)cc1 (configuration not stated),-229
Cc1cccnc1CN1CCN(C(=O)CCc2nnc(CCc3ccccc3)o2)CC1,-72.0
COc1cccc2[nH]c3c(N4CCCC(C)C4)ncnc3c12 (configuration not stated),-143
O=C1/C(=C/N(C(=O)c2ccco2)c2ccc(Br)cc2)Sc2ccccc21,-241
